Data from PubChem BioAssay (NCATS).
Records with an inconclusive call do not appear. Calls of active or inactive are those of the source. Calls come from the whole dose curve; as a rule, active = well fitted inhibition curve with a large enough effect; inconclusive = small, poorly fitted or top-dose-only effect; inactive = flat fitted curve, though single readings scatter.

How the values were obtained:
[1] = molecular target: Glutathione peroxidase 1 (Homo sapiens) (UniProt P07203); assay: Primary qHTS Assay for Inhibitors of Recombinant Selenoprotein Glutathione Peroxidase 1 (GPX1) (AID 1845191); note: nearly all actives have a fitted effect of over 65% in size; for activity, negative = inhibition: % is set by controls: 0 for no effect and ±100 for the full control effect
Procedure, shortened: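 GPX1 10 nM, GR 100 nM, GSH 1 mM, NADPH 0.5 mM, CHP 0.5 mM (final). 30-min cpd preincubation, RT. Ex340/Em450 read t=0, t=15 min.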

[2] = molecular target: Phospholipid hydroperoxide glutathione peroxidase GPX4 (Homo sapiens) (UniProt P36969); assay: Primary qHTS Assay for Inhibitors of Recombinant Selenoprotein Glutathione Peroxidase 4 (GPX4) (AID 1845192); note: nearly all actives have a fitted effect of over 65% in size; for activity change, negative = inhibition: series mostly up to about 50 µM; % is set by controls: 0 for no effect and ±100 for the full control effect
Procedure, shortened: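 qHTS, GR-coupled: GPX4 200 nM + cpd 30 min RT → GSH 1 mM, NADPH 0.5 mM, GR 100 nM → CHP 0.5 mM start; fluor 340/450 at t0 and t15 min; no-enzyme wells as control.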

[3] = molecular target: Luciferin 4-monooxygenase (Photinus pyralis) (UniProt P08659); assay: Primary firefly luciferase (FLuc) qHTS assay for identification of artifact compounds. (AID 1845220); note: nearly all actives have a fitted effect of over 60% in size;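 for activity change, negative = inhibition: series mostly up to about 54 µM; plate controls were DMSO vehicle for no effect and no enzyme for full effect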
Procedure, shortened: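 Reaction readout was CCD-imaged luminescence, taken 5 min after adding 10 nM purified firefly enzyme to compound-treated wells holding 10 uM luciferin and ATP in pH 7.6 buffer.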

Phospholipid hydroperoxide glutathione peroxidase GPX4 (Homo sapiens), sequence (P36969 whole entry, looked up): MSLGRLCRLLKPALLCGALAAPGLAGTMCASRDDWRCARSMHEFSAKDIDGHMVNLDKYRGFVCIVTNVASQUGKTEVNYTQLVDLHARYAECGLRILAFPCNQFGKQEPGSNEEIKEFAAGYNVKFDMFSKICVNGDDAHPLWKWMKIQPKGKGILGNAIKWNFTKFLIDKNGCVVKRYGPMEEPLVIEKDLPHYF
Glutathione peroxidase 1 (Homo sapiens), sequence (P07203 whole entry, looked up): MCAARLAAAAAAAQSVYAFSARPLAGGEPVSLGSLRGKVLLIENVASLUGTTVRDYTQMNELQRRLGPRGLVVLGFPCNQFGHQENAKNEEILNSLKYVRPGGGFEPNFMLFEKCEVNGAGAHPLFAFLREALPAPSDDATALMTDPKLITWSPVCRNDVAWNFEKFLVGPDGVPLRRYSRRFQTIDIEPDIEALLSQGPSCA

CC(O)C(O)/C=C/C=C/C(=O)O[C@@H]1C=C2COC(=O)[C@]2(O)[C@@]2(C)CCCC(C)(C)C12 (stereo partly specified)
inactive: Potency [1] | Potency [2] | Potency [3]

NCCOCCOCCNC(=O)Cc1ccc(Nc2nc(NCc3ccc(F)cc3)nc(NCC3CCCCC3)n2)cc1
inactive: Potency [1] | Potency [2] | Potency [3]

Cn1c(=O)c2nc(/C=C/c3cccc(Cl)c3)n(C)c2n(C)c1=O
inactive: Potency [1] | Potency [2] | Potency [3]

O=C1Nc2ccc(O)cc2O[C@H]1O[C@@H]1O[C@H](CO)[C@@H](O)[C@H](O)[C@H]1O
inactive: Potency [1] | Potency [2] | Potency [3]

CC(=O)OC[C@]12[C@H](OC(C)=O)C(=O)[C@@H]3[C@@H](OC(C)=O)[C@@]14O[C@@]3(C)COC(=O)c1cccnc1[C@@H](C)[C@H](C)C(=O)O[C@@H]([C@H](OC(C)=O)[C@@H]2OC(C)=O)[C@]4(C)O
inactive: Potency [1] | Potency [2] | Potency [3]

CC1CC(O)C2(C)C(C(=O)O)=CCCC2C1(C)CCc1ccoc1 (stereo unspecified)
inactive: Potency [1] | Potency [2] | Potency [3]

C=CC1(C)CC2=CCC3C(C)(C(=O)O)CCCC3(C)C2CC1OC(C)=O (stereo unspecified)
inactive: Potency [1] | Potency [2] | Potency [3]

CC(=O)N[C@H]1[C@H](O[C@H]2CC[C@@]3(C)C(CC[C@]4(C)C3CC=C3C5CC(C)(C)CC[C@]5(C(=O)O)[C@H](O[C@@H]5O[C@H](CO)[C@@H](O)[C@H](O)[C@H]5O)C[C@]34C)C2(C)C)O[C@H](CO[C@@H]2OC[C@H](O)[C@H](O)[C@H]2O[C@@H]2OC[C@@H](O)[C@H](O)[C@H]2O)[C@@H](O)[C@@H]1O (stereo partly specified)
inactive: Potency [1] | Potency [2] | activity change, negative = inhibition [3] 2.58% [at 11.6 µM]

CCC(C)/C=C(C)/C=C/C1=CC2=C(Cl)C(=O)C(C)(OC(C)=O)C(=O)C2=CN1C1CCCCN(C(CCC(N)=O)C(=O)O)C1=O (stereo unspecified)
inactive: Potency [1] | Potency [2] | Potency [3]

O=C(O)c1cc(O[C@@H]2O[C@H](CO[C@@H]3OC[C@@H](O)[C@H](O)[C@H]3O)[C@@H](O)[C@H](O)[C@H]2O)c2ccccc2c1O
inactive: Potency [1] | Potency [2] | Potency [3]

COc1cc(/C=C/CO)ccc1O[C@@H]1O[C@H](CO)[C@@H](O)[C@H](O)[C@H]1O
inactive: Potency [1] | Potency [2] | Potency [3]

C=C[C@H]1[C@H](O[C@@H]2O[C@H](CO[C@@H]3OC[C@](O)(CO)[C@H]3O)[C@@H](O)[C@H](O)[C@H]2O)OC=C2C(=O)OCC[C@H]21
inactive: Potency [1] | Potency [2] | Potency [3]

CC1=C(CC(=O)O)c2cc(F)ccc2C1=Cc1ccc(S(C)(=O)=O)cc1
inactive: Potency [1] | Potency [2] | Potency [3]

CC(=O)O[C@@H]1[C@H](O[C@@H]2O[C@H](CO)[C@@H](O)[C@H](O)[C@H]2O)[C@@H](O[C@@H]2O[C@@H](C)[C@H](O)[C@@H](O[C@@H]3O[C@H](CO)[C@@H](O)[C@H](O)[C@H]3O)[C@H]2O)[C@H](OC(=O)C23CCC4(C)C(=CCC5C6(C)CC(O)C(O[C@@H]7O[C@H](C(=O)O)[C@@H](O)[C@H](O)[C@H]7O)C(C)(C(=O)O)C6CCC54C)C2CC(C)(C)CC3O)O[C@@H]1C (stereo partly specified)
inactive: outcome [1] inactive [at 9.52 µM] | activity change, negative = inhibition [2] 1.73% [at 9.73 µM] | outcome [3] inactive [at 11.6 µM]

c1nc(NC2CCCCCC2)c2cc(CNC[C@H]3CCCO3)sc2n1
inactive: Potency [1] | Potency [2] | Potency [3]

CC(C)(C)c1cc(CN2CCN(CC(O)c3ccc(Cl)cc3)CC2)cc(C(C)(C)C)c1O (stereo unspecified)
inactive: Potency [1] | Potency [2] | Potency [3]

CC1=CC(=O)CC(C)(C)C1(O)CCC(C)O (stereo unspecified)
inactive: Potency [1] | Potency [2] | Potency [3]

CC(C)C(C#N)O[C@@H]1O[C@H](CO[C@@H]2OC[C@](O)(CO)[C@H]2O)[C@@H](O)[C@H](O)[C@H]1O (stereo partly specified)
inactive: Potency [1] | Potency [2] | Potency [3]

CC(=O)[C@@H]1CC[C@]2(C(=O)O)CC[C@]3(C)C(CCC4[C@@]5(C)CC[C@H](O)C(C)(C)C5CC[C@]43C)C12 (stereo partly specified)
inactive: Potency [1] | Potency [2] | Potency [3]

COC(=O)[C@@]1(O)C=CC[C@@H]2[C@@]3(C)C[C@@H](c4ccoc4)OC(=O)[C@H]3CC[C@]21C
inactive: Potency [1] | Potency [2] | Potency [3]

CC1C(=O)CC2C3C(O)CC(C(=O)O)C12CC3(C)C (stereo unspecified)
inactive: Potency [1] | Potency [2] | Potency [3]

CC[C@H](/C=C/[C@@H](C)[C@H]1CC[C@H]2[C@@H]3CC=C4C[C@@H](O)CC[C@]4(C)[C@H]3CC[C@]12C)C(C)C
inactive: activity, negative = inhibition [1] -3.99% [at 4.49 µM] | activity change, negative = inhibition [2] 1.85% [at 4.52 µM] | activity change, negative = inhibition [3] 2.1% [at 6.45 µM]
